Measurements as given in PubChem BioAssay.
Values without a mark were called inactive. Active and inactive are the calls of the source.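 The calls were made as follows: active = inhibition above the hit cutoff set in the earlier primary screen (cut at about 27% in these data); inactive = the rest.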

molecular target: Protein phosphatase methylesterase 1 (Homo sapiens) (UniProt Q9Y570); assay: human PME-1 methylesterase inhibition confirmation – biochemical, fluorescence polarization, FP-Rh probe, triplicate (AID 2171); conditions: recombinant PME-1, FP-Rh probe fluorescence polarization; at 5.9 µM; active compounds read high;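 also: 0% = enzyme with DMSO and 100% = wells lacking PME-1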
Sequence (Q9Y570 whole entry, looked up): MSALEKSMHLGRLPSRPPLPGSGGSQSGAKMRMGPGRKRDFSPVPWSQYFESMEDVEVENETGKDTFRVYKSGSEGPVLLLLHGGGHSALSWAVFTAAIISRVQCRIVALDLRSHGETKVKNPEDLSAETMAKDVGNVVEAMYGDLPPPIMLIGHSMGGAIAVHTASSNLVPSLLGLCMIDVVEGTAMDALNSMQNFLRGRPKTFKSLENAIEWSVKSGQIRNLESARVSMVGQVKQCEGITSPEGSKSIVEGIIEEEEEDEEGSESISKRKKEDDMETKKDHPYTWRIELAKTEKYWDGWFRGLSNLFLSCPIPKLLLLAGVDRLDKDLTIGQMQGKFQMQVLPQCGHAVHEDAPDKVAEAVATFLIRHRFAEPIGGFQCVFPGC

SMILES	inhibition
Cc1ccc(Nc2c([N+](=O)[O-])ccc3c2=NC2(CCCCC2)N=3)cc1	44.3% (active)
Cn1c(=N)n(CC(=O)c2ccc(Br)cc2)c2ccccc21	13.3%
Cn1c(=O)c(C#N)c(-c2ccc(F)cc2)c2cc(C(=O)c3cc(Cl)cc(Cl)c3O)cnc21	59.1% (active)
CCN(CC)c1ccc(S(=O)(=O)N2CCOCC2)cc1NC(=O)CN1CCN(Cc2ccccc2)CC1	72.3% (active)
CCc1cc(/C(Cc2ccc3ccccc3n2)=N\O)c(O)cc1O	30.8% (active)
N#CCCN(CCC#N)C(=O)C1c2ccccc2Oc2ccccc21	-4.23%
CCN(CC)C(=O)C1c2ccccc2Oc2ccccc21	7.22%
O=C(NCCC1=CCCCC1)C1CCN(S(=O)(=O)c2cccs2)CC1	25.6%
COc1cc(/C=C/c2ccc3cccc(O)c3n2)c(Br)cc1O	27.5% (active)
COc1ccc(-c2cc(-c3c(O)c(OC)c4occc4c3OC)[nH]n2)cc1OC	12.9%
Cn1c(O)c(/C=N/NC(=O)c2cc3ccccc3cc2O)c2ccccc21	58.7% (active)
Cc1c2cc(O)c(=O)cc-2oc2cc(O)c(O)cc12	143% (active)
CC1(OC(=O)c2cnc3ccccc3n2)C(=O)C=C2C=C(C3CC3)OC=C2C1=O (stereo unspecified)	23.9%
Nc1[nH]n(-c2ccccc2)c(=O)c1N=Nc1ccc2c(c1)OCO2	39.8% (active)
Cc1ccc(N/N=C(\C#N)C(N)=S)c(C)c1	57.9% (active)
CCc1nnc(NC(=O)c2sc3nc4c(cc3c2N)CCCCCC4)s1	16.3%
